Measurements taken from the supplement of paper PMC10849652.
Of roughly 8,800 targets only a part is listed; those with a hit were picked by preference. About 0.5% of all pairs of compound and target were hits. Values without a mark were called inactive.

Tests used:
Assay in all cases: log2 fold change, soluble protein after heating vs DMSO (PISA); higher = thermal stabilisation; K562 lysate, 10 uM; active = over 0.2 and 3.5 SD of the protein, either way, in both replicates (recomputed)
[1] = compound: CN1CC[C@H](c2c(O)cc(O)c3c(=O)cc(-c4ccccc4Cl)oc23)[C@H](O)C1 [alvocidib]
Procedure, shortened: (§1)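 Dounce homogenisation of K562 pellets in PBS pH 7.4 with 1 mM MgCl2 produced a crude extract, used at 1 mg/mL protein. Exposure to 10 μM compound lasted 30 min, and aliquots were then heated for 3 min across 48°C-58°C, pooled and brought to 0.5% NP-40 at 4°C. The supernatant after 21,000xg for 90 min was quantified by TMTpro 16plex LC-MS/MS with channel sums equalised. Duplicate values are given as log-two fold change in thermal stability relative to solvent controls.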

[2] = compound: CN1CCc2c(c3ccccc3n2Cc2ccc(C(=O)NO)cc2)C1 [Tubastatin A]
Procedure, shortened: as §1

[3] = compound: CNC(=O)C1=CC=CC=C1NC2=NC(=NC=C2Cl)NC3=C(C=C(C=C3)N4CCOCC4)OC
Procedure, shortened: as §1

[4] = compound: CNC(=O)c1ccc(Nc2ncc(C(F)(F)F)c(NCc3nccnc3N(C)S(C)(=O)=O)n2)cc1 [defactinib]
Procedure, shortened: as §1

[5] = compound: CNc1nc(-c2ccc3c(N)n[nH]c3c2)cc(N2C[C@@H](C(=O)NC3CCCCC3)CC[C@H]2C)n1
Procedure, shortened: as §1

[6] = compound: COC(=O)N[C@@H](C)CNc1nccc(-c2cn(C(C)C)nc2-c2cc(Cl)cc(NS(C)(=O)=O)c2F)n1 [encorafenib]
Procedure, shortened: as §1

[7] = compound: COC(=O)[C@H](CCSC)NC(=O)C1=C(C=C(C=C1)NC[C@H](CS)N)C2=CC=CC=C2
Procedure, shortened: as §1

[8] = compound: COc1cc(Nc2ncc3c(n2)-c2ccc(Cl)cc2C(c2c(F)cccc2OC)=NC3)ccc1C(=O)O [alisertib]
Procedure, shortened: as §1

[9] = compound: COc1cc2nc(-c3cc(F)ccc3O)nc(N[C@@H]3CNC[C@H]3C(C)(C)O)c2cc1OC
Procedure, shortened: as §1

[10] = compound: COc1cc2ncnc(Nc3ccc(F)c(Cl)c3)c2cc1OCCCN1CCOCC1 [gefitinib]
Procedure, shortened: as §1

Sequence of UniProt Q9BTD8 (Q9BTD8 whole entry, looked up): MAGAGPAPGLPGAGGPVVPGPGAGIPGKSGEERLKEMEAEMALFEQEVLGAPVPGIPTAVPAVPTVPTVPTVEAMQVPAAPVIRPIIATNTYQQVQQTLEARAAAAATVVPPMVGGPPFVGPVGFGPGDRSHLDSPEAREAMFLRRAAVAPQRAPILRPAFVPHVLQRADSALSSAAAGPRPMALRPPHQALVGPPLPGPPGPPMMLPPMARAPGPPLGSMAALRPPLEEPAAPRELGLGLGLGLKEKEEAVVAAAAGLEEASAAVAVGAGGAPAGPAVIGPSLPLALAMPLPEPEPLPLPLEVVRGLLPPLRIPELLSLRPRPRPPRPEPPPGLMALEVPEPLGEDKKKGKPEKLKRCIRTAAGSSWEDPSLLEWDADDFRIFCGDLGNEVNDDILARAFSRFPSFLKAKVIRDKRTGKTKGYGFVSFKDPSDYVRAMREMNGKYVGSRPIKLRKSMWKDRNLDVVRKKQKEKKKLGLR
Sequence of UniProt Q9P0K7 (Q9P0K7 whole entry, looked up): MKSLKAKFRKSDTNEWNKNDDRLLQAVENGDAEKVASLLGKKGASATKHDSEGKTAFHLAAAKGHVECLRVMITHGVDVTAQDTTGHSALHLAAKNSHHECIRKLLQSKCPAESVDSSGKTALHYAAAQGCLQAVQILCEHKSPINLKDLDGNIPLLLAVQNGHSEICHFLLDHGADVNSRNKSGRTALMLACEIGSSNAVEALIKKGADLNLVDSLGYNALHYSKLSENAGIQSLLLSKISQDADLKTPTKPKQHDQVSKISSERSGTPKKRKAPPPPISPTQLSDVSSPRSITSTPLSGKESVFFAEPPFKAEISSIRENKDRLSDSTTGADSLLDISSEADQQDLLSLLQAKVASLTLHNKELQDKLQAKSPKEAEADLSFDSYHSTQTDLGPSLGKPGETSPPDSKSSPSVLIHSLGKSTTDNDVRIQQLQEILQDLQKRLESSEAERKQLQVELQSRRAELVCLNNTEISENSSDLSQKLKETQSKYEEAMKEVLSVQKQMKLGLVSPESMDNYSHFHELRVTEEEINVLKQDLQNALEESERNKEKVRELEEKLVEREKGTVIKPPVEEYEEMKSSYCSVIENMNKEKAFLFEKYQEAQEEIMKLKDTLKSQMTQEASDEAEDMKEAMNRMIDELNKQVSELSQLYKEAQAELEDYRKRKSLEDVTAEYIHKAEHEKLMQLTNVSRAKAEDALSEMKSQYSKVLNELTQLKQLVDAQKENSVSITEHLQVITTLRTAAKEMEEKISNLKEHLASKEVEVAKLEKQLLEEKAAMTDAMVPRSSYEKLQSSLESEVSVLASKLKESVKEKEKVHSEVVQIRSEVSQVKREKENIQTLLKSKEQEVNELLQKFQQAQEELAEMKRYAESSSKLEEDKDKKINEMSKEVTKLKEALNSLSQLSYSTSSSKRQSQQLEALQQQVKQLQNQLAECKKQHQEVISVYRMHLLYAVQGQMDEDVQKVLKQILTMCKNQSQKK
Sequence of UniProt Q9BWH6 (Q9BWH6 whole entry, looked up): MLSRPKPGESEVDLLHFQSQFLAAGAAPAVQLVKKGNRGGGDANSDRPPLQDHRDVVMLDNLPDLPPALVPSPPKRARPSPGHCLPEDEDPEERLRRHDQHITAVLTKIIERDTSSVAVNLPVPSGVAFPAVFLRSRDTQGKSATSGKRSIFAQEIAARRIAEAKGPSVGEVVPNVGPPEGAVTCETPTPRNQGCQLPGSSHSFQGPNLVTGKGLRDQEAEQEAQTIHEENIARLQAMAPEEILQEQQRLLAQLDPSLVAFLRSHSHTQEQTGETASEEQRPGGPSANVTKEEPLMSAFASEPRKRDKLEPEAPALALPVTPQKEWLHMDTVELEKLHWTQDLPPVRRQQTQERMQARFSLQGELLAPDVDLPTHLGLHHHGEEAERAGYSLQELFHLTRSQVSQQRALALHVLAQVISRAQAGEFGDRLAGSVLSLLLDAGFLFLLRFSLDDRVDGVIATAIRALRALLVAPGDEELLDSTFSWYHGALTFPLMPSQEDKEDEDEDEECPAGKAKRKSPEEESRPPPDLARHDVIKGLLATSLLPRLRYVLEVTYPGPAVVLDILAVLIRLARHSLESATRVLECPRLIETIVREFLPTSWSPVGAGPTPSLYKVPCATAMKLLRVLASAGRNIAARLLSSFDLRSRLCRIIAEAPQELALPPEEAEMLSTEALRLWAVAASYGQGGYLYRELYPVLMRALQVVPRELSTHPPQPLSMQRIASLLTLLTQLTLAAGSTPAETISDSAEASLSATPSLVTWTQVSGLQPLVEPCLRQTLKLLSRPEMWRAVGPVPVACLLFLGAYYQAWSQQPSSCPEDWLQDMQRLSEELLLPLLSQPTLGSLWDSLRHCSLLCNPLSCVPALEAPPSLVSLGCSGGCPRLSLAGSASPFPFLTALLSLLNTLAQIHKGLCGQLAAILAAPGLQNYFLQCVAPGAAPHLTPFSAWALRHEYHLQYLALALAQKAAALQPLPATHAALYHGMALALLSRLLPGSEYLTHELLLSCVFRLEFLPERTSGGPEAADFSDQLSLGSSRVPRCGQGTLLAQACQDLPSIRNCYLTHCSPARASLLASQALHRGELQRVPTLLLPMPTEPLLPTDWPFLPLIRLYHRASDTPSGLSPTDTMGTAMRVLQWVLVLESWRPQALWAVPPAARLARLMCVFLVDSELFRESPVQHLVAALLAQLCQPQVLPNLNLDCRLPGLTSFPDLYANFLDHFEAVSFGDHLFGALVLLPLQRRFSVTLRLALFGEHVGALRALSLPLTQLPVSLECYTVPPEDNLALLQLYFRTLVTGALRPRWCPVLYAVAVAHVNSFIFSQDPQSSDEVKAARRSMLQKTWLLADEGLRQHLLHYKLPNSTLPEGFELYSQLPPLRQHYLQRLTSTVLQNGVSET
Sequence of UniProt Q4ADV7 (Q4ADV7 whole entry, looked up): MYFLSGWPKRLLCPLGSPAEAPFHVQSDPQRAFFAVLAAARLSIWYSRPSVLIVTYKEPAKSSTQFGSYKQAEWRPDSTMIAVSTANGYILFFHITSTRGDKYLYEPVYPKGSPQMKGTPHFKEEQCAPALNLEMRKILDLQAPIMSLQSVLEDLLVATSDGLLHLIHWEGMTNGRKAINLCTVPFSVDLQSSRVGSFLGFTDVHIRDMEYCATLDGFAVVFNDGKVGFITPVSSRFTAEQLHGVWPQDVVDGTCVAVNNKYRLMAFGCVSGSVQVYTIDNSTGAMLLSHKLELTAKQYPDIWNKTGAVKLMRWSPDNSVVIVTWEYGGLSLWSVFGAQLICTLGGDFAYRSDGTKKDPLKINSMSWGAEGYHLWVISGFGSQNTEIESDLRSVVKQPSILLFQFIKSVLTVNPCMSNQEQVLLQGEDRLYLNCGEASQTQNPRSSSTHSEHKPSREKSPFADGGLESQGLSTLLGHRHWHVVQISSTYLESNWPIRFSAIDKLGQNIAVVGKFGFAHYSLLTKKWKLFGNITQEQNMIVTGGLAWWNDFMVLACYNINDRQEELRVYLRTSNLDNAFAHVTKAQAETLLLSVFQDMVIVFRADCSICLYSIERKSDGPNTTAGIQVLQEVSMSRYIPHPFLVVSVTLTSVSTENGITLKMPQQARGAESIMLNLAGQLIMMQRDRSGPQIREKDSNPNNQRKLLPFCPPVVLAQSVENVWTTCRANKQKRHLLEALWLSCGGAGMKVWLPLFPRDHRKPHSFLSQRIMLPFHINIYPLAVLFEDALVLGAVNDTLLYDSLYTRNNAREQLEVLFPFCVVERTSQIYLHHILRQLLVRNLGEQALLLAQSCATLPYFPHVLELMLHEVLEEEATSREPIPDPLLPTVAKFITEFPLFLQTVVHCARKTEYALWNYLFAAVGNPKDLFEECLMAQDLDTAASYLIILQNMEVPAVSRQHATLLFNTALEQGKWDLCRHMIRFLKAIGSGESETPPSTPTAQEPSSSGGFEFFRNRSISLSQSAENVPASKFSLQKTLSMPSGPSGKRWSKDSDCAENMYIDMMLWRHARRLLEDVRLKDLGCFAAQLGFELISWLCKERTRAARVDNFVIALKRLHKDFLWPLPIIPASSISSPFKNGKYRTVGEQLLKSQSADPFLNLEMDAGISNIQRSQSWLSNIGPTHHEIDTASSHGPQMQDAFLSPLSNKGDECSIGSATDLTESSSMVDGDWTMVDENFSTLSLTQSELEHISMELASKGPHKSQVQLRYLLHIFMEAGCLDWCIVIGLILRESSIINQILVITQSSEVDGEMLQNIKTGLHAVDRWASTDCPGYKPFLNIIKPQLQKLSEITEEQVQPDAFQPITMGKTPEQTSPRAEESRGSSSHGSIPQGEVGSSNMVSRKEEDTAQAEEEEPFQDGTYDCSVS
Sequence of UniProt Q6PCD5 (Q6PCD5 whole entry, looked up): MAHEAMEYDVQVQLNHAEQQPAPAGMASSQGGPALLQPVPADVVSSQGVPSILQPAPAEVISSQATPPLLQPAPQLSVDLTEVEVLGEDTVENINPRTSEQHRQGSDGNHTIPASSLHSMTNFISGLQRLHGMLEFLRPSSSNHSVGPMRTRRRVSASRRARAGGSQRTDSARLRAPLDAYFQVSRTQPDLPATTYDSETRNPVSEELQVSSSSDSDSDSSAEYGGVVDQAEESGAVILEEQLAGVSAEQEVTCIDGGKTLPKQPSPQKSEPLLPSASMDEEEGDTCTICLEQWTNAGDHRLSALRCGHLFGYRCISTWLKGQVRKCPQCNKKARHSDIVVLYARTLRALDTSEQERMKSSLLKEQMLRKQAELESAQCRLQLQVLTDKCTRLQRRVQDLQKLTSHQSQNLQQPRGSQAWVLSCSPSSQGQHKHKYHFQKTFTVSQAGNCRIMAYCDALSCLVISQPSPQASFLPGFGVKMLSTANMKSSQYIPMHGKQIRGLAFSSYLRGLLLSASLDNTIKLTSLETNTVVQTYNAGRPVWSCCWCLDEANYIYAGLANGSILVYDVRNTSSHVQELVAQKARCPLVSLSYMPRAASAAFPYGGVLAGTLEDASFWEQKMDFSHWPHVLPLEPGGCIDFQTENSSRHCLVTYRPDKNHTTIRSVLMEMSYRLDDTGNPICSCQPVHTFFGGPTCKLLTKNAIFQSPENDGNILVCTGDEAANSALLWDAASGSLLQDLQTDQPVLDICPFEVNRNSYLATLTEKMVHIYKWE

Target | log2 fold change [1] | log2 fold change [2] | log2 fold change [3] | log2 fold change [4] | log2 fold change [5] | log2 fold change [6] | log2 fold change [7] | log2 fold change [8] | log2 fold change [9] | log2 fold change [10]
RINT1 (UniProt Q6NUQ1) | 0.041 | -0.083 | 0.011 | 0.047 | -0.072 | 0.01 | -0.017 | -0.086 | 0.065 | 0.035
RNF123 (UniProt Q5XPI4) | 0.011 | -0.047 | -0.002 | -0.027 | 0.017 | 0.044 | -0.062 | -0.004 | 0.017 | 0.011
RPL31 (UniProt P62899) | -0.013 | 0.032 | -0.042 | -0.024 | 0.044 | -0.016 | 0.035 | 0.033 | -0.015 | -0.035
RAB8B (UniProt Q92930) | 0.037 | 0.034 | -0.011 | -0.016 | -0.026 | -0.002 | -0.045 | 0.016 | 0.015 | 0.115
RIC1 (UniProt Q4ADV7) | 0.014 | -0.051 | 0.029 | -0.12 | 0.02 | 0.037 | -0.13 | 0.017 | -0.073 | 0.024
RARS (UniProt P54136) | 0.032 | -0.1 | -0.006 | 0.024 | -0.035 | -0.001 | 0.128 | 0.026 | -0.009 | -0.023
RBM42 (UniProt Q9BTD8) | -0.036 | -0.022 | 0.08 | 0.058 | 0.077 | 0.098 | -0.28 (active) | 0.043 | -0.062 | -0.066
RBBP7 isoform 2 (UniProt Q16576) | -0.005 | -0.004 | -0.021 | -0.023 | -0.028 | 0.03 | -0.034 | 0.03 | -0.003 | 0.002
SEC24D isoform 2 (UniProt O94855) | -0.012 | -0.018 | 0.002 | 0.012 | -0.008 | 0.029 | -0.163 | 0.005 | 0.006 | 0.006
RPS6KB1 (UniProt P23443) | -0.021 | -0.184 | 0.115 | 0.094 | -0.013 | -0.039 | 0.218 | -0.02 | 0.166 | 0.062
RPN2 (UniProt P04844) | -0.024 | 0.001 | -0.024 | -0.006 | -0.01 | 0.041 | -0.031 | -0.008 | -0.03 | 0.011
RBM22 (UniProt Q9NW64) | 0.022 | 0.019 | 0.009 | 0.001 | 0.179 | 0.05 | -0.11 | 0.002 | 0.026 | 0.031
RFC2 (UniProt P35250) | -0.025 | -0.21 | -0.012 | 0.023 | -0.055 | 0.042 | 0.113 | 0.014 | 0.005 | 0.007
RNF2 (UniProt Q99496) | 0.359 | -0.008 | 0.067 | 0.034 | 0.018 | 0.054 | -0.076 | -0.125 | – | -0.038
RAP1GAP isoform 4 (UniProt P47736) | 0.01 | -0.138 | 0.06 | 0.012 | -0.027 | 0.022 | 0.01 | 0.024 | 0.008 | 0.026
RBMX (UniProt P38159) | -0.003 | -0.03 | -0.042 | 0.023 | -0.022 | 0.021 | -0.068 | 0.002 | 0.013 | 0.023
RRAGA (UniProt Q7L523) | -0.122 | -0.687 (active) | -0.053 | -0.044 | -0.045 | -0.032 | -0.022 | -0.161 | 0.017 | 0.04
RAI14 isoform 2 (UniProt Q9P0K7) | 0.019 | -0.08 | 0.003 | 0.031 | 0.077 | 0.012 | 0.083 | -0.018 | 0 | 0.029
RIOK2 (UniProt Q9BVS4) | -0.021 | -0.098 | 0.438 (active) | 0.105 | 0.127 | -0.025 | 0.029 | -0.005 | -0.051 | -0.011
RECQL4 (UniProt O94761) | 0.042 | -0.045 | 0.104 | 0.049 | -0.02 | 0.023 | 0.056 | 0.028 | – | 0.065
RETSAT (UniProt Q6NUM9) | -0.114 | 0.179 | -0.071 | -0.045 | 0.402 | 0.079 | 0.025 | – | -0.059 | –
SCML2 (UniProt Q9UQR0) | 0.006 | -0.204 | 0.031 | -0.03 | -0.035 | 0.01 | 0.18 | 0.025 | -0.016 | -0.053
RCOR3 isoform 3 (UniProt Q9P2K3) | -0.005 | -0.09 | -0.002 | 0.009 | -0.014 | 0.012 | 0.088 | 0.003 | -0.006 | 0.026
RFWD3 (UniProt Q6PCD5) | -0.057 | 0.065 | 0.051 | 0.082 | -0.057 | 0.1 | -0.052 | 0.114 | – | -0.057
RAB1B (UniProt Q9H0U4) | -0.146 | 0.007 | -0.016 | -0.037 | 0.01 | 0.065 | -0.058 | 0.047 | 0.003 | 0.064
RPAP1 (UniProt Q9BWH6) | -0.001 | -0.077 | 0.016 | -0.006 | 0.007 | 0.019 | -0.069 | 0.013 | 0.027 | -0.007
SAMD4A (UniProt Q9UPU9) | 0.039 | -0.428 | -0.01 | 0.001 | 0.04 | 0.009 | -0.032 | – | 0.035 | –
RPS6KA1 (UniProt Q15418) | 0.447 (active) | -0.194 | 0.758 (active) | 0.236 | -0.007 | -0.121 | -0.002 | 0.012 | 0.165 | -0.007
RTN4IP1 (UniProt Q8WWV3) | 0.042 | -0.079 | 0.036 | -0.014 | 0 | -0.021 | 0.003 | -0.111 | 0.019 | 0.196
RAP1B (UniProt P61224) | 0.039 | 0.05 | 0.005 | 0.02 | 0.025 | 0.011 | -0.034 | 0.015 | 0.057 | -0.054
